Results reported in PubChem BioAssay (NCI).
This is part of a sample that, as a whole, favours compounds with a hit. Of some 79,000 tested, about 15% had one in any assay. Active and inactive are the calls of the source. Rule as the data show it: active = growth inhibition above about 70%; inactive = the rest.

Experiments:
[1] = NCI Yeast Anticancer Drug Screen. Data for the rad52 strain (AID 147);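 also: 0% = growth of vehicle-treated control cultures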; conditions: S. cerevisiae rad52 mutant growth inhibition, hits give high values
Procedure, shortened: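 DNA repair-defective yeast; compound exposure; growth scored against vehicle controls.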

[2] = NCI Yeast Anticancer Drug Screen. Data for the wt1 strain (AID 149);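 also: 0% = growth of vehicle-treated wt1 cultures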; conditions: S. cerevisiae wt1 strain (SPY 50644) growth inhibition, hits give high values
Procedure, shortened: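 Compounds are added to wt1 yeast cultures. Growth is then measured. Inhibition is expressed relative to vehicle-treated controls.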

[3] = NCI Yeast Anticancer Drug Screen. Data for the rad50EPP+ strain (AID 151);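 also: 0% = growth of vehicle-treated control cultures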; conditions: S. cerevisiae rad50 mutant strain, hits give high values
Procedure, shortened: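 rad50EPP+ yeast treated with test compounds. Readout: growth vs vehicle control.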

[4] = NCI Yeast Anticancer Drug Screen. Data for the mgt1 strain (AID 153); conditions: S. cerevisiae mgt1 mutant growth inhibition, hits give high values
Procedure, shortened: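 Growth inhibition relative to vehicle controls was scored for the mgt1 yeast strain after compound exposure.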

[5] = NCI Yeast Anticancer Drug Screen. Data for the rad50 strain (AID 155);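 also: 0% = growth of vehicle-only cultures of the same strain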; conditions: S. cerevisiae rad50 strain growth inhibition, hits give high values
Procedure, shortened: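 Inhibition values express reduced yeast growth in compound-treated cultures relative to vehicle-treated controls.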

[6] = NCI Yeast Anticancer Drug Screen. Data for the mec2-1 strain (AID 157); conditions: S. cerevisiae mec2-1 strain, hits give high values
Procedure, shortened: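 Growth inhibition is read against vehicle-treated controls after compound exposure of the mec2-1 yeast strain, which is defective in DNA damage repair or cell cycle control.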

[7] = NCI Yeast Anticancer Drug Screen. Data for the rad14 strain (AID 159);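 also: 0% = growth of vehicle-treated control cultures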; conditions: S. cerevisiae rad14 strain growth inhibition, hits give high values
Procedure, shortened: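 A mutant yeast strain defective in DNA damage repair is treated with compound; inhibition of its growth is scored against untreated, vehicle-exposed cultures.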

[8] = NCI Yeast Anticancer Drug Screen. Data for the sgs1 mgt1 strain (AID 161);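 also: 0% = growth of cultures given vehicle only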; conditions: S. cerevisiae sgs1 mgt1 strain, hits give high values
Procedure, shortened: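 Growth of a repair-deficient yeast mutant was monitored after compound treatment and expressed as inhibition relative to vehicle-treated cultures.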

[9] = NCI Yeast Anticancer Drug Screen. Data for the cln2 rad14 strain (AID 165);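 also: 0% = growth equal to vehicle treated cultures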; conditions: S. cerevisiae cln2 rad14 strain, hits give high values
Procedure, shortened: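 Growth inhibition, relative to vehicle-treated controls, is the read-out. The test organism is a yeast strain with defined genetic alterations, cln2 rad14.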

[10] = NCI Yeast Anticancer Drug Screen. Data for the bub3 strain (AID 167); conditions: S. cerevisiae bub3 mutant strain, hits give high values
Procedure, shortened: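 Steps: expose the mutant yeast strain to compound; grow alongside vehicle-treated cultures; measure growth; express inhibition against the vehicle cultures.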

[11] = NCI Yeast Anticancer Drug Screen. Data for the mlh1 strain (AID 171);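 also: 0% = growth of vehicle-treated control cultures of the same strain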; conditions: S. cerevisiae mlh1 strain growth inhibition, hits give high values
Procedure, shortened: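 Compounds are applied to a genetically altered yeast strain, and its growth is compared with that of vehicle-treated cultures to give percent inhibition.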

[12] = NCI Yeast Anticancer Drug Screen. Data for the sgs1 strain (AID 173);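 also: 0% = growth of vehicle-only control cultures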; conditions: S. cerevisiae sgs1 mutant, hits give high values
Procedure, shortened: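 Compounds applied to genetically altered yeast; growth compared with vehicle-treated cultures to give % inhibition.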

[13] = NCI Yeast Anticancer Drug Screen. Data for the mlh1 rad18 strain (AID 175); conditions: S. cerevisiae mlh1 rad18 strain growth inhibition, hits give high values
Procedure, shortened: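 Cells of a genetically altered yeast strain, deficient in DNA damage repair, were treated with compound. Their growth was then compared with that of vehicle-treated cultures to give inhibition.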

[14] = NCI Yeast Anticancer Drug Screen. Data for the rad18 strain (AID 177); conditions: S. cerevisiae rad18 mutant growth inhibition, hits give high values
Procedure, shortened: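 Compounds are applied to a repair-deficient yeast strain, and growth is compared with that of vehicle-treated cultures to give percent inhibition.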

[15] = NCI Yeast Anticancer Drug Screen. Data for the CLN2oe strain (AID 163);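 also: 0% = growth of vehicle-only control cultures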; conditions: S. cerevisiae CLN2oe strain, hits give high values
Procedure, shortened: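 Compound-treated yeast; growth vs vehicle ctrl = % inhibition. Genetically altered strain (cell-cycle control).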

[16] = NCI Yeast Anticancer Drug Screen. Data for the wt2 strain (AID 169);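 also: 0% = growth of vehicle-treated yeast cultures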; conditions: S. cerevisiae wt2 strain growth inhibition, hits give high values
Procedure, shortened: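 Compound exposure of yeast; growth compared with vehicle controls; inhibition reported.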

[17] = at 5.0 µM (retest, dose inferred, filed as 0.5)
[18] = at 50.0 µM (retest, dose inferred, filed as 5.0)

Measured: growth inhibition

O=C(CCSC1=NCCCN1)c1ccc(F)cc1
active: [1]; at 100.0 µM 99% | [2]; at 100.0 µM 98% | [3]; at 100.0 µM 98% | [4]; at 100.0 µM 99% | [5]; at 100.0 µM 96% | [6]; [18] 75% | [6]; at 50.0 µM 94.3% | [6]; at 100.0 µM 100% | [7]; at 100.0 µM 99% | [8]; [18] 93% | [8]; at 50.0 µM 91% | [10]; [18] 79% | [10]; at 50.0 µM 91.2% | [11]; at 100.0 µM 98% | [12]; at 100.0 µM 99% | [14]; at 100.0 µM 96%
inactive: [1]; at 1.2 µM -38% | [1]; at 3.7 µM -55% | [1]; at 11.0 µM -53% | [1]; at 33.0 µM 58% | [2]; at 1.2 µM -43% | [2]; at 3.7 µM -61% | [2]; at 11.0 µM -101% | [2]; at 33.0 µM 15% | [3]; at 1.2 µM -75% | [3]; at 3.7 µM -100% | [3]; at 11.0 µM -54% | [3]; at 33.0 µM 37% | [4]; at 1.2 µM -59% | [4]; at 3.7 µM -59% | [4]; at 11.0 µM -52% | [4]; at 33.0 µM -3% | [5]; at 1.2 µM -21% | [5]; at 3.7 µM -40% | [5]; [17] 24% | [5]; at 11.0 µM -34% | [5]; at 33.0 µM -34% | [5]; [18] 69% | [5]; at 50.0 µM 4.9% | [6]; at 1.2 µM -15% | [6]; at 3.7 µM 3% | [6]; [17] 17% | [6]; at 11.0 µM -52% | [6]; at 33.0 µM 55% | [7]; at 1.2 µM -19% | [7]; at 3.7 µM -50% | [7]; at 11.0 µM -54% | [7]; at 33.0 µM 23% | [8]; [17] 6% | [9]; [17] -3% | [9]; [18] 13% | [9]; at 50.0 µM 25.6% | [10]; at 1.2 µM -22% | [10]; at 3.7 µM -17% | [10]; [17] 12% | [10]; at 11.0 µM -23% | [10]; at 33.0 µM -26% | [10]; at 100.0 µM 68% | [11]; at 1.2 µM -32% | [11]; at 3.7 µM -73% | [11]; at 11.0 µM -23% | [11]; at 33.0 µM -13% | [12]; at 1.2 µM -41% | [12]; at 3.7 µM -52% | [12]; at 11.0 µM -58% | [12]; at 33.0 µM -29% | [13]; [17] 24% | [13]; [18] 48% | [13]; at 50.0 µM 14.9% | [14]; at 1.2 µM -13% | [14]; at 3.7 µM -23% | [14]; at 11.0 µM -22% | [14]; at 33.0 µM 21%

CC1CCN(CCC(=O)c2ccc([N+](=O)[O-])cc2)CC1
active: [10]; at 50.0 µM 89.6%
inactive: [1]; at 1.2 µM 9% | [1]; at 3.7 µM 1% | [1]; at 11.0 µM 8% | [1]; at 33.0 µM 34% | [1]; at 100.0 µM 40% | [2]; at 1.2 µM -1% | [2]; at 3.7 µM -1% | [2]; at 11.0 µM 1% | [2]; at 33.0 µM 0% | [2]; at 100.0 µM 7% | [3]; at 1.2 µM 1% | [3]; at 3.7 µM 1% | [3]; at 11.0 µM 3% | [3]; at 33.0 µM 15% | [3]; at 100.0 µM 19% | [5]; at 1.2 µM 9% | [5]; at 3.7 µM 13% | [5]; [17] 6% | [5]; at 11.0 µM 15% | [5]; at 33.0 µM 37% | [5]; [18] 31% | [5]; at 50.0 µM 63.5% | [5]; at 100.0 µM 48% | [6]; at 1.2 µM -1% | [6]; at 3.7 µM 2% | [6]; [17] 4% | [6]; at 11.0 µM 1% | [6]; at 33.0 µM 0% | [6]; [18] 69% | [6]; at 50.0 µM 14.5% | [6]; at 100.0 µM 14% | [7]; at 1.2 µM 14% | [7]; at 3.7 µM 25% | [7]; at 11.0 µM 34% | [7]; at 33.0 µM 36% | [7]; at 100.0 µM 45% | [8]; [17] 7% | [8]; [18] 68% | [8]; at 50.0 µM 68.5% | [15]; at 1.2 µM 2% | [15]; at 3.7 µM 5% | [15]; at 11.0 µM 15% | [15]; at 33.0 µM 30% | [15]; at 100.0 µM 40% | [9]; [17] 8% | [9]; [18] 34% | [9]; at 50.0 µM 31.2% | [10]; at 1.2 µM -2% | [10]; at 3.7 µM 2% | [10]; [17] 7% | [10]; at 11.0 µM 6% | [10]; at 33.0 µM 18% | [10]; [18] 65% | [10]; at 100.0 µM 31% | [16]; at 1.2 µM -6% | [16]; at 3.7 µM -2% | [16]; at 11.0 µM 3% | [16]; at 33.0 µM 1% | [16]; at 100.0 µM 16% | [11]; at 1.2 µM 1% | [11]; at 3.7 µM 7% | [11]; at 11.0 µM 9% | [11]; at 33.0 µM 30% | [11]; at 100.0 µM 39% | [12]; at 1.2 µM 2% | [12]; at 3.7 µM 16% | [12]; at 11.0 µM 25% | [12]; at 33.0 µM 46% | [12]; at 100.0 µM 54% | [13]; [17] 7% | [13]; [18] 62% | [13]; at 50.0 µM 40.4% | [14]; at 1.2 µM 6% | [14]; at 3.7 µM 16% | [14]; at 11.0 µM 23% | [14]; at 33.0 µM 20% | [14]; at 100.0 µM 31%

COc1c2c(c3c(c1CCC(=O)O)OC(C)(C)C=C3)OC(C)(C)C=C2
inactive: [1]; at 1.2 µM -3% | [1]; at 3.7 µM 1% | [1]; at 11.0 µM 10% | [1]; at 33.0 µM 62% | [2]; at 1.2 µM 0% | [2]; at 3.7 µM 2% | [2]; at 11.0 µM 13% | [2]; at 33.0 µM 49% | [3]; at 1.2 µM -3% | [3]; at 3.7 µM 1% | [3]; at 11.0 µM 5% | [3]; at 33.0 µM 15% | [3]; at 100.0 µM 35% | [4]; at 1.2 µM -1% | [4]; at 3.7 µM 0% | [4]; at 11.0 µM 15% | [4]; at 33.0 µM 61% | [6]; at 1.2 µM -2% | [6]; at 3.7 µM 2% | [6]; [17] -1% | [6]; at 11.0 µM 20% | [6]; at 33.0 µM 59% | [6]; [18] 49% | [6]; at 50.0 µM 65.8% | [7]; at 1.2 µM 0% | [7]; at 3.7 µM 2% | [7]; at 11.0 µM 11% | [7]; at 33.0 µM 53% | [8]; [17] -3% | [8]; [18] 32% | [8]; at 50.0 µM 69.8% | [9]; [17] 43% | [10]; at 1.2 µM -7% | [10]; at 3.7 µM -1% | [10]; [17] -13% | [10]; at 11.0 µM 6% | [10]; at 33.0 µM 58% | [10]; [18] 20% | [16]; at 1.2 µM -1% | [16]; at 3.7 µM 2% | [16]; at 11.0 µM 17% | [16]; at 33.0 µM 56% | [11]; at 1.2 µM 2% | [11]; at 3.7 µM 3% | [11]; at 11.0 µM 20% | [11]; at 33.0 µM 39% | [12]; at 1.2 µM 0% | [12]; at 3.7 µM 4% | [12]; at 11.0 µM 20% | [12]; at 33.0 µM 59% | [13]; [17] 3% | [13]; [18] 43% | [14]; at 1.2 µM 3% | [14]; at 3.7 µM 8% | [14]; at 11.0 µM 22% | [14]; at 33.0 µM 51%
active: [1]; at 100.0 µM 98% | [2]; at 100.0 µM 97% | [4]; at 100.0 µM 99% | [6]; at 100.0 µM 98% | [7]; at 100.0 µM 98% | [9]; [18] 82% | [9]; at 50.0 µM 91.2% | [10]; at 50.0 µM 71.9% | [10]; at 100.0 µM 97% | [16]; at 100.0 µM 98% | [11]; at 100.0 µM 99% | [12]; at 100.0 µM 98% | [13]; at 50.0 µM 76.4% | [14]; at 100.0 µM 97%
